D1 PAM: Potentiators of Human D1 Dopamine Receptor: qHTS | AID 504651, 2011 | HEK293 TREx D1 cells, calcium flux, dopamine EC20 potentiation | potentiation, % at 10 µM | hit rate 0.036% among 360,000 | D(1A) dopamine receptor (Homo sapiens), P21728; in the data active means potentiation above about 30%
Target sequence (P21728 whole entry, looked up): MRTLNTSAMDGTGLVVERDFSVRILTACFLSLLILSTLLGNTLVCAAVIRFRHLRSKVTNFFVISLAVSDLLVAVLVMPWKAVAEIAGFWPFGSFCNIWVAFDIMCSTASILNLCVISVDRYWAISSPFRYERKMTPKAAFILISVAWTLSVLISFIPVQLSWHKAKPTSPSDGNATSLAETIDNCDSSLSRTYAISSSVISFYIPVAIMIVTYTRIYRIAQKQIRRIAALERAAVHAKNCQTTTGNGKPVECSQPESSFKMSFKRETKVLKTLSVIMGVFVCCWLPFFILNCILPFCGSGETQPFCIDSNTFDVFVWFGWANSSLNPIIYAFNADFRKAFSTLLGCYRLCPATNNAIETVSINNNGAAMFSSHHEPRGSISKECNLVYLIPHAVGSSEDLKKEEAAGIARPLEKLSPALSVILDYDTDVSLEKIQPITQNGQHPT
D1 antagonist: Antagonist of Human D 1 Dopamine Receptor: qHTS. D(1A) dopamine receptor (Homo sapiens), P21728. HEK293 TREx D1 cells, calcium flux, dopamine EC80; active compounds read low. activity change, negative = inhibition, % at 10 µM. hit rate 3.2% among 360,000. AID 504652, 2011; in the data active means activity change below about -30%
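Cells carrying a force-coupled, tetracycline-inducible human D1 receptor report calcium flux. Each well gets a 10 s baseline, compound with 180 s monitoring, then an EC80 dopamine stimulus with a second 180 s kinetic read.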
TRHR ag: qHTS for Small Molecule Agonists and Allosteric Enhancers of Human TRH Receptor: Primary Screen for Agonists; Thyrotropin-releasing hormone receptor (Homo sapiens), P34981; activation, % at 2 µM; TRHR cells, calcium flux fluo-8, FDSS agonist mode; hit rate 0.18% among 360,000
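Agonist-mode FDSS calcium read (Ex 480/Em 530, 1 s cycles) in 1536-well TRHR cells with fluo-8 dye, after 10-cycle baseline and 23 nL compound addition; TRH at EC20 (10 nM final) added afterwards for the enhancer phase.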
TRHR PAM: qHTS for Small Molecule Agonists and Allosteric Enhancers of Human TRH Receptor: Primary Screen for Enhancers | TRHR cells, fluo-8 calcium fluorescence, EC20 TRH enhancement | enhancement, % at 2 µM | hit rate 0.66% among 360,000 | AID 493056, 2011; in the data active means enhancement above about 30%
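TRHR-expressing cells loaded with fluo-8 calcium dye were read kinetically (ex 480/em 530) during compound addition, then stimulated with an EC20 of TRH (10 nM final). Enhancement of the Gq-mediated intracellular calcium response was scored.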
Epigenetic derep: Quantitative High-Throughput Screen for Regulators of Epigenetic Control | AID 1865, 2009 | hit rate 0.2% among 280,000 | Potency, µM (top dose mostly 53.9 µM), hits mostly activators | murine LDR cells, GFP reporter derepression, 30 h; active means well fitted activation curve with a large enough effect; inconclusive means small, poorly fitted or top-dose-only effect; further: nearly all actives have a fitted effect of over 60% in size
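Readout is the number of GFP-expressing murine LDR cells, counted by cytometry following washing. Cells were treated with compound for 30 h at 37 C; the stably integrated CMV-GFP locus is normally silent.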
D1 ag: Allosteric Agonists of the Human D1 Dopamine Receptor: qHTS. hit rate 1% among 360,000. D(1A) dopamine receptor (Homo sapiens), P21728. AID 504660, 2011. HEK293 T-REx D1 cells, calcium flux, agonist mode. activation, % at 2 µM
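Tetracycline-induced HEK293 TREx D1 cells, force-coupled to calcium signalling, were dye-loaded with a no-wash calcium kit. Compound was pin-added after a 10 s baseline. Fluorescence was read kinetically at 1 cycle/s for 180 s, with calcium rises flagged as agonism.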
Large screens that a line does not name were inactive; ! = not confirmed by another sample. Only some compounds are listed: those with a hit (about 4.6% of all), similar ones and a draw of the others. Unless noted, no stated cut-off is given here; in the data, active means activation above about 30%; inactive means the rest.

CCCOC(=O)c1ccc(NC(=O)c2ccc(Br)o2)cc1	D1 antagonist -32.0
CCCC1(C(=O)OCC)NC(c2ccc(O)cc2)C2C(=O)N(c3ccc4c(c3)OCCO4)C(=O)C21 (centres undefined)	none
COc1cc(OC)c2c(-c3ccccc3)cc(=O)oc2c1C(CC(=O)N1CCCC1)c1ccc2c(c1)OCO2 (centres undefined)	D1 antagonist -36
Cc1c(C#N)c(=O)c(-[n+]2ccccc2)c([S-])n1-c1ccc(Cl)cc1	TRHR PAM 32.5
Cc1ccc(C)c(Cn2c(=O)n(Cc3ccco3)c(=O)c3oc4ccccc4c32)c1	none
C=CCOc1ccc(CN(C)C(=O)CNC(=O)c2ccc(-c3ccccc3)cc2)cc1	D1 ag 34.5 (no result: Epigenetic derep)
CC(C)CO/N=C1/[C@H]2O[C@@H]2[C@@H](O)[C@H]2[C@H]1CCn1c(=O)n(-c3ccccc3)c(=O)n12	none (no result: D1 PAM, D1 antagonist, TRHR ag, TRHR PAM, D1 ag)
O=C(Nc1ccc2c(c1)CCCN2C(=O)c1cccs1)c1cccc(C(F)(F)F)c1	D1 antagonist -58.0
Cc1cc(-c2ccc(Cl)cc2Cl)c(C#N)c(=O)[nH]1	D1 ag 31
CN(c1ccccc1)S(=O)(=O)c1nnc(NC(=O)C2CCCCC2)s1	D1 antagonist -37!
COc1ccc(CN2CCc3ccc(NC(=O)CCc4ccccc4OC)cc3C2)c(O)c1	D1 antagonist -83 (no result: Epigenetic derep)
Cn1c(=O)c([N+](=O)[O-])c(NCCc2ccccc2)c2ccccc21	none
CN(C)c1c2ccccc2nc2c(F)c(F)c(F)c(F)c12	Epigenetic derep inconclusive
Cc1cccc(-n2c(SCC(=O)N3CCCC3)nc3n[nH]c(C)c3c2=N)c1	TRHR PAM 40
O=C1NC(=S)N/C1=C\c1ccc(Oc2ccc(C(F)(F)F)cc2[N+](=O)[O-])c(Cl)c1	D1 antagonist -52
COc1ccc(-c2ccc(=O)n(CC(=O)Nc3ccc(N(C)C)cc3)n2)cc1	none
CN1CCN(S(=O)(=O)c2ccc(NC(=O)c3ccc(Br)s3)cc2)CC1	D1 antagonist -46
C/C(=N\NC(=O)CSCc1ccc([N+](=O)[O-])cc1)c1ccccc1O	D1 antagonist -87
CC(C)CN(CCCNC(=O)c1cc(-c2ccc(Br)s2)nc2ccccc12)CC(C)C	none
O=c1c2ccccc2sn1-c1cc(S(=O)(=O)N2CCOCC2)ccc1N1CCOCC1	none
COCCCNCCCCOc1ccc(OCc2ccccc2)cc1	D1 ag 35
CC1CCC(NC(=O)C2(C)Cc3ccccc3C(=O)N2Cc2ccc(Cl)cc2)CC1 (centres undefined)	D1 antagonist -52
CCOc1ccccc1CNC(=O)c1cnc2sc(N3CCC(C)CC3)nn2c1=O	none
CCOc1ccc(NC(=O)C(C)Oc2ccc(C#N)cc2)cc1S(=O)(=O)N1CCCC1 (centres undefined)	D1 ag 37.6 (no result: Epigenetic derep)
O=C(NC1CCCCCC1)C1CCCN1S(=O)(=O)c1cccc2cccnc12 (centres undefined)	none
O=C(Nc1cc(Cl)ccc1-n1cncn1)c1cncc(Br)c1	D1 antagonist -44.7 (no result: Epigenetic derep)
COC(=O)c1ccc(NC(=O)CC2C(=O)N(c3ccc(Cl)cc3)C(=O)N2Cc2cccs2)cc1 (centres undefined)	none
O=S(=O)(NCc1ccccc1)c1ccc(F)cc1Br	none
CCc1ccccc1N1CC(c2nnc(NC(=O)c3ccco3)s2)CC1=O (centres undefined)	none
O=C1NC(=O)C(CC(=O)N(Cc2ccco2)C2(C(=O)NC3CCCC3)CCCCC2)N1 (centres undefined)	TRHR PAM 33.3
Cc1ccc(S(=O)(=O)Nc2ccc3c(c2)nc(CCN2CCCCC2)n3C)cc1	none
Cc1cccc(NC(=O)c2cc3c(=O)n(Cc4cccnc4)ccc3nc2C)c1	none
Cc1cc(/C=N/NC(=O)c2ccncc2)c(C)n1-c1ccccc1	none
CCN(c1ccccc1)S(=O)(=O)c1nnc(NC(=O)c2cccs2)s1	D1 antagonist -41
Cc1cc(C)c2c(CC(=O)N(Cc3ccc(N(C)C)cc3)Cc3ccco3)coc2c1	none
CCOc1ccc(S(=O)(=O)Nc2ccc(C(=O)NCC(c3ccco3)N3CCCCC3)cc2)cc1 (centres undefined)	D1 ag 33 (no result: Epigenetic derep)
CCN1CCc2c(sc(NC(=O)c3ccc(S(=O)(=O)N4CCCC4)cc3)c2C(=O)NC)C1	none (no result: Epigenetic derep)
CN(C1CCCC1)C1CCN(C(=O)CNC(=O)/C=C/c2ccccc2)CC1	none
C=CCc1ccccc1OCC(O)CNC1CCCC1 (centres undefined)	none (no result: Epigenetic derep)
CC1CCN(CCOc2ccc(OCc3ccccc3)cc2)CC1	D1 antagonist -41.1, D1 ag 32.9
O=C(CSc1nnc(Cc2ccccc2)n1Cc1ccccc1)NCc1ccco1	none
CCCS(=O)(=O)c1nc(S(=O)(=O)c2ccc(C)cc2)c(NCCCOC(C)C)s1	D1 antagonist -41, Epigenetic derep inconclusive, D1 ag 36
O=C(Nc1ccc(Oc2ccccc2)nc1)C1CCN(Cc2ccccc2)CC1	none (no result: Epigenetic derep)
O=C(NCCc1ccncc1)Nc1ccc(Cl)cc1	none
Cc1nonc1NC(=O)CSc1nc2c(C)cccc2cc1C#N	Epigenetic derep 16µM, D1 ag 43
Cc1ccccc1C(=O)NC1(C(F)(F)F)N=C(c2ccccc2)N(C2CCCCC2)C1=O (centres undefined)	none
O=C(CCCN1Cc2ccccc2C1)c1ccc(F)cc1	D1 antagonist -71
COc1ccc(OC)c(CNC(=O)Cn2ncc3c([nH]c4ccc(C)cc43)c2=O)c1	none
CCSC1=N/C(=C\c2cccnc2)C(=O)N1c1ccccc1	D1 antagonist -68.4
Cc1nn(-c2ccccc2)c2nc(C3CC3)cc(C(=O)Nc3ccc(F)cc3)c12	none
CCOC(=O)c1ccc(NC(=O)CSc2nc(C)c(Cc3ccccc3)c(=O)[nH]2)cc1	D1 antagonist -30.1
CCN1/C(=C/c2ccc3cc(C)ccc3[n+]2CC)Sc2cc(C)c(C)cc21	Epigenetic derep 25.1µM
CCN1C(=O)/C(=C\N2CCCc3ccccc32)SC1=S	none
CCOc1cc(CNCCc2ccccc2)ccc1OCC(=O)NC(C)(C)C	D1 ag 122.2
